# Screening results deposited in PubChem BioAssay by National Center for Advancing Translational Sciences (NCATS).
# Vif-APOBEC3F blk: inhibitors of Vif-A3F interaction | HeLa A3F-eYFP + Vif (tagged APOBEC3F with the HIV-1 protein that degrades it), YFP fluorescence increase | Potency, µM (highest dose often 46.1 µM), for the others: at the top dose activity, negative = active | actives 0.2% (n = 390,000) | AID 602313; also: potency is read from the fitted curve at half-maximal effect; % of control where 0% means no effect; nearly all actives have a fitted effect of over 65% in size
#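 HeLa cells stably expressing Vif plus C-terminally eYFP-tagged A3F were seeded, incubated overnight at 37 deg C, dosed with compound, incubated overnight again at 37 deg C. Yellow fluorescence (Ex 488/Em 500-530) reported blocked Vif-mediated A3F-eYFP degradation.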
# IL-2 act: activates IL-2 in a cell-based reporter assay; IL-2 activation reporter assay, cell-based qHTS; stimulated with anti-CD3/CD4/CD28 beads; in transgenic mouse T cells; activation, % (series mostly up to about 46 µM); AID 652025; actives 0.065% (n = 360,000); in the data active = activation above about 50%; inconclusive = mostly about 30% to 49%; also: 0% is about no effect
#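 Screening format: compound pinned onto unstimulated transgenic mouse T cells, 60 min incubation, then anti-CD3/anti-CD4/anti-CD28 bead stimulation for 18 hours at 37 degrees C, followed by EGFP and DsRed detection.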
# Vif-A3G inh: blocks the Vif interaction with human APOBEC3G | HeLa A3G-eYFP + Vif (tagged APOBEC3G with the HIV-1 protein that degrades it), YFP fluorescence, overnight | Potency, µM (highest dose often 46.1 µM), without a hit: top-dose activity, negative = active, hits mostly inhibitors | actives 0.076% (n = 410,000) | AID 602310; also: potency is read from the fitted curve at half-maximal effect; % is scaled to controls: 0 for no effect and ±100 for the full control effect; nearly all actives have a fitted effect of over 60% in size
#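 HeLa cells stably expressing Vif and C-terminally eYFP-tagged A3G, seeded overnight at 37 deg C, then exposed to compound by pintool overnight at 37 deg C. Rise in yellow fluorescence (Ex 488/Em 500-530, Acumen) marks blocked Vif-driven A3G degradation.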
# PKM2 act: activators of human pyruvate kinase M2 | P14618 | purified PKM2, Kinase-Glo ATP luminescence, activation; response scale: 0% is enzyme alone, no compound | Potency, µM (series often up to 57.5 µM), for inactives: at the highest dose activation, most hits filed as activators | actives 0.34% (n = 260,000) | AID 1631; also: potency is read from the fitted curve at half-maximal effect; % is scaled to controls: 0 for no effect and ±100 for the full control effect; nearly all actives have a fitted effect of over 55% in size
# Target sequence (P14618 whole entry, looked up): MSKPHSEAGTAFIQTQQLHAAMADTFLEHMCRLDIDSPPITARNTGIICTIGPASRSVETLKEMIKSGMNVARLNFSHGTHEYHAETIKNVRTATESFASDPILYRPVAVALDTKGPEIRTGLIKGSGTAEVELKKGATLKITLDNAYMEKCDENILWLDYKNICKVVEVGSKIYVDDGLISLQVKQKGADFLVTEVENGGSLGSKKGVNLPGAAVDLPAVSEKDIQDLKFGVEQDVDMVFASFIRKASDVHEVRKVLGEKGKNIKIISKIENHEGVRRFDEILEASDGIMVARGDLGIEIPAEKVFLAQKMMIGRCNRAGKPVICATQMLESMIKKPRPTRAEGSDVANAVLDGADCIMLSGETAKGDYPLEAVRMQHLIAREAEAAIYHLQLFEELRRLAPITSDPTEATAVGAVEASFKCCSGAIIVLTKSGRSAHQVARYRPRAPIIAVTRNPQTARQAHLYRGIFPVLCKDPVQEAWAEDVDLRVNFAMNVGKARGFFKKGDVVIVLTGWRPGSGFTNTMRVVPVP
#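 Purified hPK-M2 (>95% pure) converted ADP (0.1 mM final) to ATP with 0.5 mM PEP in 50 mM imidazole pH7.2, KCl, MgCl2, Tween 20, BSA; 1 h at room temperature. ATP detected by Kinase-Glo luminescence.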
# Numbers without * were called inactive; i = inactive; ? = inconclusive; / = no result given. Compounds with a hit are over-represented: about 0.53% of the library has one in this group of screens. Unless noted, calls follow the shape of the dose curve; as a rule, active = well fitted curve in the direction sought with a large enough effect; inconclusive = small, poorly fitted or top-dose-only effect, or another doubt; inactive = no such curve, though single readings can be large; an effect the other way counts as inactive or inconclusive.
SMILES,Vif-APOBEC3F blk,IL-2 act,Vif-A3G inh,PKM2 act
Nc1nonc1-c1nc2ccccc2n1CC(=O)Nc1ccccc1,-5.0%,0.2,-13.4%,0.8%
C=Cc1ccc(Cn2c(C)c(CNCCc3ccccc3C)c(C(=O)O)c2C)cc1,1.6%,/,4.7%,/
O=C(Cc1ccccc1)NC1CCN(S(=O)(=O)c2ccc(C(=O)O)cc2)CC1,-0.6%,-1.0,3.1%,0.1%
Nc1c(C(=O)N/N=C/c2cccnc2)oc2nc(-c3ccccc3)cc(-c3ccco3)c12,10µM*,318.4*,-13.1%,8.1%
Cc1cccc(-n2nnnc2SCC(=O)Nc2cccc(S(N)(=O)=O)c2)c1,0.5%,1.0,-0.1%,5.01µM*
COc1ccc(NS(=O)(=O)c2cccc(C(=O)N3CCN(Cc4ccc5c(c4)OCO5)CC3)c2)cc1,-4.7%,-2.6,1.4%,/
Cc1ccc(S(=O)(=O)N2CCN(C(=O)NCc3ccc(F)cc3)CC2)c(C)c1,2.4%,-0.6,-0.4%,/
CC(=O)c1cccc(NC(=O)CN2C(=O)CC(c3ccc(C)cc3C)=Nc3ccccc32)c1,-19.6%,/,1.8%,/
CC12CC3CC(C)(C1)CC(C(=O)NC(=S)N1CCOCC1)(C3)C2,2.4%,-1.4,10µM*,-4.8%
CCCN1C(=O)S/C(=C\c2ccc(N3CCOCC3)o2)C1=O,?,1.3,?,3.55µM*
CC(=O)C1=C(C)NC(SCc2cccc([N+](=O)[O-])c2)=C(C#N)C1c1ccco1 (stereo unspecified),1.3%,-6.2,0.1%,7.94µM*
Cc1cc(NC(=O)/C(C#N)=C/c2ccc(-c3cccc(C(F)(F)F)c3)o2)n(-c2ccccc2)n1,?,0.5,-1.4%,-0.9%
CCOC(=O)CSc1ccc2ccccc2n1,-15.3%,1.7,0.6%,0.7%
CCc1ccc(OCC2c3cc(OC)c(OC)cc3CCN2C(=O)Cc2ccc(OC)c(OC)c2)cc1 (stereo unspecified),-4.7%,/,-4.9%,/
Cn1c(=O)n(C)c2cc(S(=O)(=O)Nc3ccccc3)ccc21,12.7%,0.1,-2.5%,3.98µM*
O=C(NCc1ccccc1Cl)c1cccc2c1C(=O)c1ccc(-c3ccc(OC(F)(F)F)cc3)cc1S2(=O)=O,12.6µM*,-4.7,-8.9%,/
Cc1ccc(S(=O)(=O)N2CCCC2)cc1S(=O)(=O)N1CCCC1,2.2%,0.2,1.8%,-6.5%
c1ccc(OCc2nn3c(Cn4cnc5ccccc54)nnc3s2)cc1,-0.3%,-1.5,-2.1%,4.47µM*
NNC(=O)C1SCCN1S(=O)(=O)c1ccc(Cl)cc1 (stereo unspecified),4.9%,0.3,-0.4%,/
COc1ccccc1C=C1CCc2ccccc2C1=O,/,-0.1,?,/
Cc1ccc(NC(=O)c2cc(-n3cnnc3)ccc2Cl)cc1,-6.5%,0.5,0.3%,-0.2%
c1ccc2[nH]c(-c3ccnc4ccccc34)nc2c1,-3.8%,-1.0,-14.3%,2.1%
CC(=O)Nc1cccc(NC(=O)CSc2ccc(-c3cccnc3)nn2)c1,3.2%,-2.5,-6.7%,31.6µM*
Cc1cc(Cl)ccc1NC(=O)C1CCN(S(=O)(=O)c2ccc3[nH]c(=O)ccc3c2)CC1,-0.9%,/,-2.8%,/
Cc1cc(C)cc(NC(=O)Cn2c(=O)n(C(C)C)c(=O)c3oc4ccccc4c32)c1,3.2%,/,4.3%,/
SMILES,Vif-APOBEC3F blk,IL-2 act,Vif-A3G inh,PKM2 act
CC(=O)Nc1ccc(Nc2nc3ccccc3nc2NS(=O)(=O)c2ccccc2)cc1,-13.0%,2.9,-27.2%,4.0%
CC(=O)c1cc(NC(=O)c2ccc(C)cc2)c(=O)oc1/C=C/N(C)C,12.6µM*,7.1,12.6µM*,-6.8%
Oc1ccccc1-c1nc(NCc2ccccc2)c2ccccc2n1,22.4µM*,0.0,-6.9%,/
CCN(CC)c1ccc(/C=C/c2ccccn2)cc1,/,/,3.16µM*,/
COC(=O)CN1C(=O)S/C(=C/c2ccc(N3CCCCC3)o2)C1=O,?,25.6,12.9%,?
N#Cc1c(NC(=O)/C=C/C(=O)O)sc2c1CCN(Cc1ccccc1)C2,25.1µM*,0.2,?,/
Cc1ccc2c(c1)N(C)/C(=C/c1cccc[n+]1CCO)S2,12.6µM*,0.5,?,/
O=C(Cc1ccccc1)NC1CCN(S(=O)(=O)c2cccc(F)c2)CC1,-0.9%,-1.4,0.5%,28.2µM*
CN1CCc2nc(SCC(=O)Nc3cccc(F)c3)c(C#N)c(-c3cccs3)c2C1,-3.8%,-1.2,-3.9%,17.8µM*
CCCCN1C(=O)C(CC(=O)NCC2CCCCC2)CC(C(=O)N(C(C)C)C(C)C)=C1C (stereo unspecified),6.1%,0.5,-11.3%,/
CCC(=O)N1CCc2cc(Br)cc(S(=O)(=O)CCC(=O)NCc3ccc(Cl)cc3)c21,-5.0%,/,-3.3%,/
Cc1ccc(O)c(NC2=C(Cl)C(=O)N(Cc3ccccc3)C2=O)c1,?,-1.7,-17.2%,8.91µM*
Cc1cc(C)c(C#N)c(SCC(=O)Nc2nonc2N)n1,8.6%,-1.2,-3.2%,14.1µM*
CN(c1ccc(C(=O)NCc2ccc3c(c2)OCO3)cc1)S(C)(=O)=O,-8.1%,-1.5,-0.6%,-2.9%
O=C(NC1CC1)C1=C[C@@H](c2csc3ccccc23)C[C@@H](OCCCCO)O1,1.5%,0.4,-6.3%,14.1µM*
CCc1nc(NCCc2ccccn2)c2nnn(Cc3ccccc3F)c2n1,-1.1%,-0.2,1.5%,25.1µM*
CCOC(=O)/C=c1/s/c(=C/c2ccc3cc(OC)ccc3c2)c(=O)n1CC(=O)NCC1CCCO1 (stereo unspecified),7.08µM*,0.6,-0.3%,/
O=C(/C(=C/c1ccc(Cl)cc1)c1nc2ccccc2[nH]1)c1cccs1,4.0%,-5.1,?,-15.1%
CCCOc1ccc(-c2nonc2NC(=O)c2oc3ccc(Cl)cc3c2C)cc1OCCC,-3.3%,/,-0.2%,/
NC(=O)c1c(NC(=O)c2ccccc2)sc2c1CCN(Cc1ccccc1)C2,?,316.8*,?,2.0%
COc1ccc(OC)c2c(/C=C/c3c[nH]c4ccccc34)ccnc12,/,/,-7.5%,/
CCn1c(=O)n(CC)c2cc(S(=O)(=O)Nc3ccccc3C)c(C)cc21,-18.8%,-0.2,-5.1%,?
CCCC1=[N+](CC(=O)c2ccc(Br)cc2)CCn2cccc21,11.2µM*,-7.5,-22.6%,4.4%
COc1ccc2nc(N3CCCCC3)c(C#N)cc2c1,-18.8%,-0.3,-7.5%,13.6%
Cc1ccc(CNC(=O)c2cccc(-n3cnc4cccnc43)c2)cc1,-6.7%,/,-3.8%,/
SMILES,Vif-APOBEC3F blk,IL-2 act,Vif-A3G inh,PKM2 act
Cc1cc(SCc2ccccc2C)nc(=O)[nH]1,8.6%,-0.5,0.0%,/
COc1cc(OC)c(NC(=O)c2cc(C(C)=O)n3ccccc23)cc1Cl,-27.0%,/,1.6%,/
CC(C)n1cc(/C=C/c2cc[n+](C)cc2)c2ccccc21,-497.9%,294.7*,3.98µM*,7.0%
O=S(=O)(Nc1ccc(-n2cccc2)cc1)c1ccccc1,-6.0%,-4.3,-5.3%,15.8µM*
Cc1cccc(C=Nc2ccccc2C(N)=O)c1,-14.8%,-3.1,10µM*,-0.7%
CN(C)CCN(C(=O)/C=C/c1cccs1)c1nc2c(F)cc(F)cc2s1,11.2µM*,-6.5,-17.9%,-0.2%
Oc1nc(Nc2cccc(Cl)c2)sc1/C=C1\C=Nc2ccccc21,-8.6%,-4.9,-15.0%,3.5%
